# fixLJ activator: increases Burkholderia fixLJ two-component signaling; B. multivorans fixK-promoter GFP reporter, 18 h; hits give high values; z-score (no concentration beside the values); 0.3% of 29,000 active; AID 1918990;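 active means replicate mean overnight rise in green fluorescent reporter signal, 3 or more SD over negative controls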
# Active calls of the source: *. The entries come from a sample that favours hits as a whole.
SMILES,fixLJ activator
CCOc1cc(C2C(C(=O)OC)=C(C)NC3=C2C(=O)c2ccccc23)c(Br)cc1OC (stereo not given),-0.22
O=C(Cn1ncc2c3ccccc3n(Cc3ccc(F)cc3)c2c1=O)NCCC1=CCCCC1,-0.48
O=C(Cn1ncc2c3ccccc3n(Cc3ccc(Cl)cc3)c2c1=O)NCc1cccs1,8.2*
O=C(CC1C(=O)N(c2ccccc2)C(=O)N1CCC1=CCCCC1)Nc1ccc(F)cc1 (stereo not given),1.1
COc1ccc(S(=O)(=O)NCc2nnc3n2CCC3)cc1Cl,-0.7
Cc1ccc(-c2nn(-c3ccccc3)c3c2cnc2ccccc23)cc1C,-2.4
Cc1ccc(-c2cc(C(F)(F)F)n3ncc(-c4ccccc4)c3n2)cc1,0.44
CCC(NC(=O)c1cccc(-c2cncc(=O)[nH]2)c1)c1nc(C)c(C)s1 (stereo not given),-1.6
N#C/C(=C\c1ccc(-c2ccccc2C(=O)O)o1)c1nc2ccccc2[nH]1,-1.6
CCCOc1ccc(/C=C/C(=O)Nc2sc(C)c(C)c2C(=O)OCC)cc1OC,-0.76
O=C(c1cc(-c2ccsc2)n[nH]1)N1CCCN(C(=O)C2CCOC2)CC1 (stereo not given),0.18
CCS(=O)(=O)c1nc2ccccc2n1CC(=O)Nc1ccccc1C(=O)OC,-2.1
COC1CN(Cc2ccc(OCC(=O)O)cc2)CC1Cc1cc(C)no1 (stereo not given),-0.45
COc1ccccc1C(=O)Nc1cccc(OCc2cc(=O)n3c(C)csc3n2)c1,-1.6
CCN(CCOc1ccccc1F)C(=O)CC1C(=O)Nc2cc(OC)ccc21 (stereo not given),-1.4
CCOc1cc(Cl)c(CN2CC(O)C(Cc3cc(C)[nH]n3)C2)cc1OCC (stereo not given),-1.7
CCOc1ccc(OCC)c(S(=O)(=O)N2CCN(c3cccc(C)c3C)CC2)c1,3.4*

# From PubChem
